For 5 compounds, composite z-score and z-score results are on record in PubChem BioAssay.

Structures are written as SMILES. Activity calls are given as the source filed them.

The nature of experiment [1]: small molecules captured by biotinylated probe aFSTL3 – biochemical, small-molecule microarray, fluorescence 635/667, stem cell growth factor project, primary screen (AID 1064).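 Also: measures binding of the biotinylated anti-FSTL3 antibody to printed compounds.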 The conditions noted are these: higher = more signal.
A short description of experiment [2]: binders from COS7 lysate, DM2A8 probe, primary screen, torsin A project, cell lysate, small-molecule microarray, fluorescence 635/667 (AID 1065). The conditions noted are these: higher = more signal, COS7 lysate expressing mutant human TOR1A.
Experiment [3] can be described thus: small molecules captured by biotinylated probe aFGF2 – biochemical, small-molecule microarray, fluorescence 635/667, stem cell growth factor project, primary screen (AID 1067).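 Also: measures binding of biotinylated aFGF2 protein to printed compounds on slides; z-score merges feature fluorescence and signal-to-noise across triplicate slides.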 The conditions noted are these: higher = more signal.
Experiment [4] can be described thus: small molecules captured by biotinylated probe aFGF10 – biochemical, small-molecule microarray, fluorescence 635/667, stem cell growth factor project, primary screen (AID 1071).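 Also: score merges 667 nm spot intensity and signal to noise from triplicate slides.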 The conditions noted are these: higher = more signal.
Experiment [5] has as its target Neurogenic locus notch homolog protein 2 (Homo sapiens) (UniProt Q04721). In words: small molecules binding Notch2 protein – biochemical, small-molecule microarray, 635 nm fluorescence, stem cell growth factors, primary screen (AID 1073). To be noted: higher = more signal.
Experiment [6] deals with Pro-neuregulin-1, membrane-bound isoform (Homo sapiens) (UniProt Q02297). In words: small molecules binding neuregulin-1 protein – biochemical, small-molecule microarray, fluorescence 635/667, psychiatric disease protein project, primary screen (AID 1075).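 Also: score combines 667 nm spot fluorescence with signal to noise.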 To be noted: NRG1 binding, 635 nm fluorescence, higher = more signal.
Experiment [7] relates to Neuregulin-1 EGF-like domain. In words: small molecules binding NRG1 EGF domain – biochemical, small-molecule microarray, 635 nm fluorescence, primary screen (AID 1081).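 Also: binding of the protein to compounds printed on small-molecule microarray slides.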 To be noted: higher = more signal.
A short description of experiment [8]: FRG1 expression reporter modulators in myotubes – cell-based, C2C12 myotubes, firefly/Renilla luciferase, luminescence, FRG1 inhibition for FSHD, primary screen (AID 1084). To be noted: FRG1 promoter luciferase, higher = more signal, called active from +8 up or from −8 down.
Experiment [9] in a line: small molecules captured by biotinylated probe aFST – biochemical, small-molecule microarray, fluorescence 635/667, stem cell growth factor project, primary screen (AID 1086).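 Also: score merges 667 nm fluorescence with signal-to-noise of each printed compound spot.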 The conditions noted are these: higher = more signal.
The nature of experiment [10]: binders of probe aHhip on microarray, primary screen, stem cell growth factor project, biochemical, small-molecule microarray, fluorescence 635/667 (AID 1087).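 Also: score merges spot fluorescence at 667nm with spot signal to noise ratio.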 The conditions noted are these: higher = more signal.
Experiment [11] deals with PRMT1 (protein arginine N-methyltransferase 1). In words: small molecules binding arginine methyltransferase PRMT1 – biochemical, small-molecule microarray, 635 nm fluorescence, primary screen (AID 1088).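 Also: binding of Prmt1 protein to compounds spotted on small-molecule microarray slides.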 To be noted: higher = more signal.
Experiment [12] can be described thus: growth effects on S. cerevisiae YJM789 – YJM789 clinical isolate, OD600, 24 h, basal, primary screen (AID 1089).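 Also: growth of clinical yeast isolate S. cerevisiae YJM 789 seeded 1000 cells per well; test concentration not given here.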 To be noted: higher = more signal, called active from +8 up or from −8 down.
Experiment [13] is described as follows: S. pombe growth modifiers, basal conditions – strain 972, OD600, 24 h, no modulator, primary screen (AID 1090).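 Also: basal condition with compound alone and no growth modifier present; test concentration not given here.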 The conditions noted are these: S. pombe 972 growth, higher = more signal, called active from +8 up or from −8 down.
Experiment [14] is described as follows: budding yeast growth modifiers under rapamycin – strain BY4716, OD600, 96 h, primary screen (AID 1091). Also: test concentration not given here. The conditions noted are these: S. cerevisiae BY4716 + rapamycin, higher = more signal, called active from +8 up or from −8 down.
In experiment [15] the target is Torsin-1A-interacting protein 2 (Homo sapiens) (UniProt Q8NFQ8). In words: small molecules binding lysate-expressed LULL1 – cell lysate, human LULL1 lysate, 635/667 nm fluorescence, primary screen (AID 1092).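 Also: probe is lysate of COS7 cells overexpressing human LULL1; score merges per-feature 667 nm fluorescence with signal-to-noise.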 The conditions noted are these: small-molecule microarray, hLULL1 lysate binding, 635 nm fluorescence; higher = more signal.
The nature of experiment [16]: optical density change of DRC41 E. coli – strain DRC41, OD650, 24 h, E. coli filamentation project, primary screen (AID 1093).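 Also: MC1000 strain lacking acrAB efflux and sulA so SOS filamentation is blocked; test concentration not given here.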 To be noted: E. coli DRC41 growth, higher = more signal, called active from +8 up or from −8 down.
Experiment [17] can be described thus: probe aLefty2 binding to arrayed compounds – biochemical, biotinylated probe, 635/667 nm fluorescence, primary screen (AID 1094).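 Also: score merges spot fluorescence near 667 nm with spot signal-to-noise ratio.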 The conditions noted are these: small-molecule microarray, higher = more signal.
Experiment [18] deals with Noggin (protein binding on small-molecule microarray). In words: small molecules binding Noggin protein – biochemical, 635/667 nm fluorescence, primary screen (AID 1095).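 Also: score merges 667 nm feature fluorescence with signal to noise over triplicate slides.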 The conditions noted are these: 635 nm fluorescence, higher = more signal.
In experiment [19] the target is Neurogenic locus notch homolog protein 3 (Homo sapiens) (UniProt Q9UM47). In words: small molecules binding NOTCH3 protein – biochemical, 635/667 nm fluorescence, primary screen (AID 1096). To be noted: small-molecule microarray, 635 nm fluorescence, higher = more signal.
Experiment [20] is described as follows: probe aEGFR binding to arrayed compounds – biochemical, biotinylated probe, 635/667 nm fluorescence, primary screen (AID 1097).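 Also: probe is a biotinylated anti-EGFR antibody binding compounds printed on slides; score combines fluorescence near 667 nm and signal to noise of each spot.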 To be noted: small-molecule microarray, higher = more signal.

Chain of Neurogenic locus notch homolog protein 3 (Homo sapiens) (Q9UM47 whole entry, looked up): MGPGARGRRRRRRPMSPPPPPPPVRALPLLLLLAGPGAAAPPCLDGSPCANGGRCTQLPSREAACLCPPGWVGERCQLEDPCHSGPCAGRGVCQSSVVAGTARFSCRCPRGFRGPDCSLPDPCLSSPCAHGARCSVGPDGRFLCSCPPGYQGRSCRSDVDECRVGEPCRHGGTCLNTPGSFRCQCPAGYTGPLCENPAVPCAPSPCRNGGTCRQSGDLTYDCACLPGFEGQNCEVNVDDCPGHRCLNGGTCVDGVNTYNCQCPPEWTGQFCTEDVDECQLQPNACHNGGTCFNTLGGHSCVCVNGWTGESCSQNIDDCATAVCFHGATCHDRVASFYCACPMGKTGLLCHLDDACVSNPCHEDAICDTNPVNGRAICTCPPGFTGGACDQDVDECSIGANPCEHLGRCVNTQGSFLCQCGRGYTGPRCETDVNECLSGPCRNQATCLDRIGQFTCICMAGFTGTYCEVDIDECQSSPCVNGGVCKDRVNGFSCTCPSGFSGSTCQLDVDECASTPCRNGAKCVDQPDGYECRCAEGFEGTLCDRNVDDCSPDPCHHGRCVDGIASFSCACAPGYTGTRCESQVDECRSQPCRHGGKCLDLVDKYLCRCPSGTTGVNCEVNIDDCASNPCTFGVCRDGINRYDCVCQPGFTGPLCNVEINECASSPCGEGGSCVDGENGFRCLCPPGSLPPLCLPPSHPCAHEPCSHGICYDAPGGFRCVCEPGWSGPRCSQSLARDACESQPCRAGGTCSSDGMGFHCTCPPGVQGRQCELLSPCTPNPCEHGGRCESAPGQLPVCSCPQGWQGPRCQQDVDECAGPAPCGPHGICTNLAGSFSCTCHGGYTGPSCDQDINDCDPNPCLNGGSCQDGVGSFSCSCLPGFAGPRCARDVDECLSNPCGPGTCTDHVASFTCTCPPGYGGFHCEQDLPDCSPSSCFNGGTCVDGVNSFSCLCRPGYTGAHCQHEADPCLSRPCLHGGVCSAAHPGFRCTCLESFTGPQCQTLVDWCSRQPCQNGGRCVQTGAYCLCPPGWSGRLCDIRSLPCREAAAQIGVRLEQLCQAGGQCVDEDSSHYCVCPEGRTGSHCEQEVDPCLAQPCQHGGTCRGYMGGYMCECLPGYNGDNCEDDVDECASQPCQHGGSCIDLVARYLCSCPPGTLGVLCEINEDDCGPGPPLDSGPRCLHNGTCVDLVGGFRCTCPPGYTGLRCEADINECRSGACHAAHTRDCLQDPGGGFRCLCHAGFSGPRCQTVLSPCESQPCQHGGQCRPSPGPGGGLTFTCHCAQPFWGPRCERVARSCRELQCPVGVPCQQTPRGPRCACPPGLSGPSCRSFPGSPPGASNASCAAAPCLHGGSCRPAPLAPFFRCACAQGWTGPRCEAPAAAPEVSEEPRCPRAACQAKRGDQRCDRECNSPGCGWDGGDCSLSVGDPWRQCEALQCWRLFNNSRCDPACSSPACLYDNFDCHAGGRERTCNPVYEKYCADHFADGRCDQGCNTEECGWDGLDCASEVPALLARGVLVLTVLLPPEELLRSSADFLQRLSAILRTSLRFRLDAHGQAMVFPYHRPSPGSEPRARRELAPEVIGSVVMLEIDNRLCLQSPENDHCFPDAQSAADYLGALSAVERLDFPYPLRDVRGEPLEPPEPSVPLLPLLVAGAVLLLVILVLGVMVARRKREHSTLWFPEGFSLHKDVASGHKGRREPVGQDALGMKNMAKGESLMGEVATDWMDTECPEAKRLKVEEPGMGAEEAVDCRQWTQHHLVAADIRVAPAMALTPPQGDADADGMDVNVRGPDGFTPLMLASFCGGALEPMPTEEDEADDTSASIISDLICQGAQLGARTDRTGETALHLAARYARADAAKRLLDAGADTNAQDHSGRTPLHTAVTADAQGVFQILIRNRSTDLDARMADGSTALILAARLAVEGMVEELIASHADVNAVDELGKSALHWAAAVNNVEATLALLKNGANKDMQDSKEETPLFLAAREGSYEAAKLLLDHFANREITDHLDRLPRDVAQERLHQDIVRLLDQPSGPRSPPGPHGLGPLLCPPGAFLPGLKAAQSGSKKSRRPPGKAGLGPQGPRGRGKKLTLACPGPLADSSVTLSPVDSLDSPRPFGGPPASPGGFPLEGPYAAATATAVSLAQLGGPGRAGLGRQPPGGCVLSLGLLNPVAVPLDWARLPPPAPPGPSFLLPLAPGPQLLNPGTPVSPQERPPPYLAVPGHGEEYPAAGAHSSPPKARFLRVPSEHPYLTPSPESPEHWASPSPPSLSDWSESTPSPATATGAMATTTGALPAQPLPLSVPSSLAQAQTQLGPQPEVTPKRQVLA
Chain of Pro-neuregulin-1, membrane-bound isoform (Homo sapiens) (Q02297 whole entry, looked up, the tested form may be a part, canonical isoform): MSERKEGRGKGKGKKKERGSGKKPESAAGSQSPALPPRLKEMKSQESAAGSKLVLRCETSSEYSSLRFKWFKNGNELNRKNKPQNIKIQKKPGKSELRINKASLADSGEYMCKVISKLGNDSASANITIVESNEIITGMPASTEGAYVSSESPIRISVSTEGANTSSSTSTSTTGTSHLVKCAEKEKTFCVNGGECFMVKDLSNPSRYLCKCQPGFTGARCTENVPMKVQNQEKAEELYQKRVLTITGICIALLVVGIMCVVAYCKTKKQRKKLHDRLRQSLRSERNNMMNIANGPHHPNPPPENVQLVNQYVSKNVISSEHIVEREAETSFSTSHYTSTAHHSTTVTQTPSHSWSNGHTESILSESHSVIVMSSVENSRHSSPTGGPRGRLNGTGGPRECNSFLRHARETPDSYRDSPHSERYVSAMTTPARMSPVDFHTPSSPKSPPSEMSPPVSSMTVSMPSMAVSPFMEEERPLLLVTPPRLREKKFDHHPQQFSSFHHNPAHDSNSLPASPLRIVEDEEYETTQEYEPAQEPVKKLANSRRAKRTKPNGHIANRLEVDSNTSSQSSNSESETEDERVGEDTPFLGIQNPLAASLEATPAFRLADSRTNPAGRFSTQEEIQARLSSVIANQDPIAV
Chain of Torsin-1A-interacting protein 2 (Homo sapiens) (Q8NFQ8 whole entry, looked up): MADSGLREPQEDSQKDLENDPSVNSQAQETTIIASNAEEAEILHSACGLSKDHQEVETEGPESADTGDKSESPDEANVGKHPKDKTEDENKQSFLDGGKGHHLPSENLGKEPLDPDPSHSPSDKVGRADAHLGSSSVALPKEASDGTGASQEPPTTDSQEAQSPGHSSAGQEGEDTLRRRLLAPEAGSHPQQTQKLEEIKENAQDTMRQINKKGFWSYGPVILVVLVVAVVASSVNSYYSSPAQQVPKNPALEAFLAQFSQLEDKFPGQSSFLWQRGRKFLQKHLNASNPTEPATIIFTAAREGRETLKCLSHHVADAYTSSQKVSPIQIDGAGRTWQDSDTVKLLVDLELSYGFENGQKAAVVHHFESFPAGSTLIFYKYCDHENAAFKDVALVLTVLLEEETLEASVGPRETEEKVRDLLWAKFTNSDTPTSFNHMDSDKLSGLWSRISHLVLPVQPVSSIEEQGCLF

Consider `COCCOC(=O)N1C(=O)[C@@]2(c3cc(C#CC4(O)CCCCCC4)ccc31)[C@H](C(=O)N1CCCCCCC1)[C@H]1C(=O)O[C@H](c3ccccc3)[C@H](c3ccccc3)N1[C@@H]2c1ccccc1OCCO`, for which the composite z-score in experiment [1] came out at 2.49; in experiment [2], 0.859; in [3], 0.249; in experiment [4] it was 0.298; in [5] it was 1.25; in [6], 1.17. For the same compound, the composite z-score in experiment [7] stood at 1.28; in [9], 2.2; in experiment [10] it was 1.04; in experiment [11] it was 1.48; in experiment [15] it was 3.22; in experiment [17], 0.911. Further, the composite z-score in experiment [18] came out at 1.55; in experiment [19], 1.05; in experiment [20] it was 0.495. Moreover, the z-score was 0.25 (inactive) in experiment [8]; 1.41 (inactive) in experiment [12]; -1.07 (inactive) in [13]; 3.73 (inactive) in [14]; 0.431 (inactive) in experiment [16].
Turning to `NCCCCCCNC(=O)[C@H]1C[C@H]2C(=O)NCC(=O)N2[C@H]1c1cccc(OCCO)c1`, the composite z-score in [1] is -0.196; in experiment [2], 0.615; in experiment [3], -0.0647; in experiment [4], 0.477; in experiment [5], 0.363; in experiment [6] it was 0.933. For the same compound, the composite z-score in [7] was 1.13; in experiment [9], 0.0417; in [10], -0.0994; in experiment [11], 1.58; in [15] it was 1.59; in experiment [17], 0.0537. The results for the composite z-score in experiment [18], in experiment [19] and in [20] were 1.5, 1.15 and -0.034, respectively. In addition, the z-score in [8] was 1.03 (inactive); in experiment [12], 0.23 (inactive); in [13] it was -1.12 (inactive); in experiment [14], -0.442 (inactive); in experiment [16], 1.1 (inactive).
For the compound `O=C/C=C/c1ccc2c(c1)OCO2`, the composite z-score was -0.23 in experiment [1]; -0.508 in experiment [2]; -0.115 in experiment [3]; 0.182 in experiment [4]; -0.24 in experiment [5]; -0.31 in experiment [6]. For the same compound, the composite z-score in experiment [7] was 0.0106; in experiment [9], -0.158; in experiment [10] it was 0.0821; in experiment [11], 0.274; in [15], -0.857; in experiment [17] it was -0.151. Moreover, the composite z-score in experiment [18] is 0.542; in experiment [19], 0.0863; in experiment [20] it was -0.0978. Further, the z-score in [8] was -0.779 (inactive); in experiment [12], -3.66 (inactive); in experiment [13] it was -16.7 (active); in experiment [14], -1.69 (inactive); in experiment [16], -1.98 (inactive).
On to `Cc1c(NC(=O)CC#N)c(=O)n(-c2ccccc2)n1C`, for which the composite z-score in experiment [1] was -0.436; in [2] it was 0.114; in experiment [3], -0.0996; in [4], 0.374; in experiment [5], 0.348; in [6] it was 0.379. Further, the composite z-score is 0.483 in experiment [7]; 0.404 in experiment [9]; -0.498 in [10]; 0.175 in experiment [11]; 1.16 in experiment [15]; -0.225 in experiment [17]. In addition, the composite z-score in experiment [18] is 0.407; in experiment [19] it was 0.66; in [20] it was -0.0856. Also, the z-score is 1.66 (inactive) in experiment [8]; -1.36 (inactive) in experiment [12]; -0.263 (inactive) in [13]; -0.722 (inactive) in experiment [14]; -0.325 (inactive) in experiment [16].
For `CC(C)NC(=O)[C@@H]1c2ccccc2C(=O)N(Cc2ccccc2Cl)[C@H]1c1ccc(CO)cc1`, the composite z-score in [1] was 0.717; in experiment [2], 0.337; in experiment [3] it was -0.145; in [4] it was -0.277; in [5] it was -0.387; in experiment [6], 1.49. Further, the composite z-score in experiment [7] was 1.39; in [9] it was -0.216; in [10] it was -0.137; in experiment [11], 1.4; in experiment [15], 1.8; in experiment [17], -0.053. For the same compound, the composite z-score in experiment [18] is -0.384; in experiment [19] it was 0.143; in [20] it was -0.287. Besides, the z-score is -1.84 (inactive) in experiment [8]; 0.759 (inactive) in experiment [12]; 0.247 (inactive) in experiment [13]; 0.173 (inactive) in [14]; 1.19 (inactive) in experiment [16].
